Among all 1,200 compounds or so, about 650 (54%) were called active. About 5% were inconclusive and are not listed.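 Rule for the calls: active = signal-lowering curve whose fitted half-maximal concentration is at or below ten times the top valid dose tested; inconclusive = flat curve with 30 to 70% inhibition, or poor fit; inactive = signal increase, flat within 30%, or potency beyond limit.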 The set was probably picked from earlier hits. A selection follows. Measured potencies and affinities stand elsewhere.
Test: EBV LMP1 TES2 canonical NF-kB signalling blockers – cell-based, HEK293, luciferase, cherry-pick, dose response (AID 588343)
Details: HEK293 LMP1 TES2 NF-kB luciferase reporter, 16 h; series mostly up to 35 µM

| Compound | outcome |
| --- | --- |
| COc1cc(C(c2sc3nc(C)nn3c2O)N2CCc3ccccc3C2)cc(OC)c1OC (stereo unspecified) | inactive |
| O=C(OCc1ccccc1F)c1cc2ccccc2cc1O | inactive |
| Nc1cc(=O)[nH]c(SCCSc2cc(Cl)ccc2Cl)n1 | inactive |
| OCCN(CCO)CC(O)COCCC12CC3CC(CC(C3)C1)C2 (stereo unspecified) | inactive |
| CN=C1S/C(=C\c2ccc(O)c(Br)c2)C(=O)N1C | inactive |
| CC(=O)OCC(=O)[C@@]1(O)CC[C@H]2[C@@H]3CCC4=CC(=O)CC[C@]4(C)[C@H]3[C@@H](O)C[C@@]21C | inactive |
| Cc1cccc(-n2c(O)c(C=Nc3c(C)n(C)n(-c4ccccc4)c3=O)c3ccccc3c2=O)n1 | inactive |
| O=c1c(O)c(-c2ccc(O)c(O)c2)oc2cc(O)cc(O)c12 | inactive |
| CN(Cc1ccccc1)c1nc(N)c([N+](=O)[O-])c(NCc2ccccc2)n1 | inactive |
| COc1ccccc1C(=O)Nc1c[nH]c(=O)[nH]c1=O | inactive |
| COc1ccc(N2Cc3cccc(C(=O)NC(C)CCc4ccco4)c3C2=O)cc1 (stereo unspecified) | inactive |
| COc1ccc(N2C(=O)C(Cl)=C(NCc3ccccc3)C2=O)cc1 | inactive |
| Cc1cc(=O)[nH]c(=S)[nH]1 | inactive |
| C=CC[N+](C)(C)C/C(Cl)=C(\Cl)c1ccccc1 | inactive |
| O=c1cc(C2CCCCC2)[nH]c(=O)[nH]1 | inactive |
| CC(C)NC(=O)N(C)C[C@H]1Oc2c(NC(=O)Nc3ccc4c(c3)OCO4)cccc2C(=O)N([C@H](C)CO)C[C@@H]1C | inactive |
| Cc1ccc(S(=O)(=O)N2CCN(C(=O)COC(=O)COc3ccc(Cl)cc3)CC2)c(C)c1 | inactive |
| COc1cc2cc(C(=O)N3CCN(c4ccccc4OC)CC3)[nH]c2cc1OC | inactive |
| CCC(C)N1C(=O)CCC1C(=O)N1CCN(c2ccc(F)cc2)CC1 (stereo unspecified) | inactive |
| O=C1c2cccc3c(O)ccc(c23)C(=O)N1c1ccc(Cl)cc1 | inactive |
| O=C(CC(c1ccc(F)cc1)c1ccco1)N1CCOCC1 (stereo unspecified) | inactive |
| Fc1cccc(Cl)c1/C=N/n1c(-c2cccnc2)n[nH]c1=S | inactive |
| COc1ccc(/C=C/C(=O)OCC(=O)NCc2ccco2)cc1OC | inactive |
| O=C(NCc1ccco1)C1CC(=O)N(c2cccc(Cl)c2)C1 (stereo unspecified) | inactive |
| COc1cc(NCCCCCCN)c2ncccc2c1OC | inactive |
| O=C(Nc1ccc(F)c(F)c1)C1CCCCC1 | inactive |

| Compound | outcome |
| --- | --- |
| Cc1ccc(S(=O)(=O)N2CCN(C(=O)CSc3nnnn3C)C2)cc1 | inactive |
| COC(=O)c1ccccc1NC(=O)CSc1nnnn1C | inactive |
| O=C1c2ccccc2C(O)N1Cc1ccccc1 (stereo unspecified) | inactive |
| Cc1cc(=S)[nH]c2ccccc12 | inactive |
| Cc1ccc(-n2c(=O)c3c(c4cc(C)ccc4n3C)n(CC(=O)NCC3CCCO3)c2=O)cc1 (stereo unspecified) | inactive |
| COC(=O)c1c(O)ccc(Oc2ccccc2)c1C(=O)OC | inactive |
| CC1CCN(CCOc2ccc(C(=O)c3ccccc3)cc2)CC1 | inactive |
| NC(=O)OCC(COC(N)=O)c1ccccc1 | inactive |
| O=C(O)c1ccccc1Nc1cccc(OCc2ccc3ccccc3n2)c1 | inactive |
| CCN(CC)S(=O)(=O)c1ccc(N=NC2=C(O)CCCC2=O)cc1 | inactive |
| Cc1cc(NC(=O)CSc2ccnc(=O)[nH]2)no1 | inactive |
| COC(=O)c1c(NC(=O)c2nn(C)cc2Cl)sc2c1CCCC2 | inactive |
| Nc1ccccc1SC1CC(=O)N(c2ccccc2Cl)C1=O (stereo unspecified) | inactive |
| Cc1ccc(S(=O)(=O)N[C@H](C(=O)N2CCC(C(=O)N[C@@H](CC(=O)O)C(=O)O)CC2)C(C)C)cc1 | inactive |
| CCCSc1ccc([C@@H]2[C@H]3C(=O)N(C)C(=O)[C@H]3[C@]3(C(=O)OC)CCCN23)cc1OC | inactive |
| CC(C)N1CCN(c2ccc(OC[C@H]3CO[C@](Cn4cncn4)(c4ccc(Cl)cc4Cl)O3)cc2)CC1 | inactive |
| COC(=O)C1=C(C(=O)c2ccccc2)C(c2ccccc2)n2nnnc2N1 (stereo unspecified) | inactive |
| Cc1cc(C)n2nc(CC(=O)NC3CCCCCC3)nc2n1 | inactive |
| Cc1cc(=O)[nH]c(N/N=C/c2ccc(C)o2)n1 | inactive |
| Cc1cc(C)c2sc(NC(=O)C3CC3)nc2c1 | inactive |
| CCSC1=C(C#N)C(c2ccc(C)o2)CC(=O)N1 (stereo unspecified) | inactive |
| CC(=O)/C=C/c1ccccc1O | inactive |
| COc1ccc(-c2csc(Nc3cccc(C)n3)n2)cc1OC | inactive |
| CCOC(=O)c1c(NC(=O)C2C3CCC(O3)C2C(=O)O)sc(C)c1-c1ccc(F)cc1 (stereo unspecified) | inactive |
| CCN1C(=O)[C@@H]2[C@@H](c3ccc(-c4ccc(Cl)c(Cl)c4)cc3)N3CCC[C@@]3(C(=O)OC)[C@@H]2C1=O | inactive |
| COc1ccc([C@H]2N[C@]3(CCCN(Cc4ccco4)C3=O)[C@H]3C(=O)N(Cc4ccccc4)C(=O)[C@@H]23)cc1 | inactive |

| Compound | outcome |
| --- | --- |
| O=C1N[C@@H](Cc2c[nH]c3ccccc23)COC(=O)[C@H](Cc2ccc(F)cc2)C/C=C\C[C@H]1CC(=O)N(CCO)Cc1ccccc1 | inactive |
| Cc1sc2nc(SCC(=O)OC(C)C)n(C)c(=O)c2c1C | inactive |
| CCCCCn1c(N2CCOCC2)nc2c1c(=O)n(CC(N)=O)c(=O)n2C | inactive |
| COc1cc2c(CCNC(C)=O)c[nH]c2cc1Cl | inactive |
| CC(C)OCCCNC(=O)C1CCC(CNS(=O)(=O)c2ccccc2)CC1 (stereo unspecified) | inactive |
| O=S(=O)(NC1c2cccc3cccc(c23)C1Sc1ncccn1)c1ccccc1 (stereo unspecified) | inactive |
| COc1ccc(C(=O)NCCNc2nc3cc(C)c(C)cc3cc2C)cc1 | inactive |
| Cc1onc(-c2ccccc2)c1C(=O)NC(=S)NNC(=O)c1ccc(O)cc1O | inactive |
| CCC(C)(C)NC(=O)C(c1ccc(F)cc1)N(CCOC)C(=O)CCC(=O)Nc1nccs1 (stereo unspecified) | inactive |
| COc1cccc(C(=O)OCn2nnc3ccccc3c2=O)c1OC | inactive |
| CNC(=S)Nc1ccc2nc(C)c(C)nc2c1 | inactive |
| O=C(O)c1ccc(C=NN=C2c3ccccc3-c3ccccc32)cc1 | inactive |
| O=C(N/N=C/c1cccnc1)c1cc(-c2cccs2)nc2ccccc12 | inactive |
| O=C1CC(c2cccs2)Cc2nc(NC(=O)C3CC3)ncc21 (stereo unspecified) | inactive |
| CC(C)[C@H](N[C@@H](C)c1ccccc1)c1c(O)ccc2ccccc12 | inactive |
| CCn1c(SC(C)C)nnc1-c1c[nH]c2ccccc12 | inactive |
| COc1ccccc1-n1c(-c2ccccc2)n[nH]c1=S | inactive |
| CC(=O)c1cc(C(=O)Nc2ccc(C(=O)O)cc2)oc1C | inactive |
| COc1ccc(-c2nc(CN3CCC(C(=O)N4CCOCC4)CC3)c(C)o2)cc1C | inactive |
| COc1ccc(-n2cnc3c(cnn3CCC#N)c2=N)cc1 | inactive |
| O=C(N/C(=C/c1ccc(Br)cc1)C(=O)N1CCOCC1)c1ccc(Br)o1 | inactive |
| CCN(CC(=O)NCc1ccc(F)cc1)CC(=O)Nc1cc(S(=O)(=O)N(C)C)ccc1C | inactive |
| O=C(Nc1cc(Cl)ccc1Cl)C1Cc2ccccc2O/C1=N\O (stereo unspecified) | inactive |
| COc1ccc(CNC(=O)N2[C@H]3CC[C@@H]2C=C(c2ccc(F)cc2OCc2ccccc2)C3)cc1OC | inactive |
| Cc1cccc(Cn2nc(-n3cccc3)c3c(C)cc(C)nc32)c1 | inactive |
| Clc1cccc(CN2CCCCCC2)c1 | inactive |

| Compound | outcome |
| --- | --- |
| CN1CCc2cccc3c2C1Cc1ccc(O)c(O)c1-3 (stereo unspecified) | inactive |
| CCOc1ccccc1C(=O)NC1CC2CCCC(C1)N2Cc1nnnn1Cc1ccco1 (stereo unspecified) | inactive |
| COc1ccc(OC)c(NC(=O)COC(=O)COc2ccc(Nc3ccccc3)cc2)c1 | inactive |
| COc1ccccc1NC(=O)C(=O)N/N=C(\C)CC(=O)Nc1ccccc1C(F)(F)F | inactive |
| S=C(NN=C1C2CC3CC(C2)CC1C3)Nc1ccccc1 | inactive |
| CC(=O)Nc1ccc(S(=O)(=O)N2CCCC2)cc1 | inactive |
| COc1ccc(S(=O)(=O)N2CCCCCC2)cc1C(=O)OCc1cccc(OC)c1OC | inactive |
| COC(=O)c1cc2n(n1)CCN(Cc1ccccc1Cl)C2=O | inactive |
| COC(=O)CCCC[C@@H]1SC[C@@H](NC(=O)OC)[C@@H]1NC(=O)OC | inactive |
| N#CCCn1cc(C(=O)Nc2ccccn2)c(-c2ccccc2)n1 | inactive |
| C/C(=N\Nc1ccc(C(F)(F)F)cc1[N+](=O)[O-])C(C)C | inactive |
| COc1ccc(S(=O)(=O)N2CCOCC2)cc1NC(=O)COC(=O)CCS(=O)(=O)c1ccc(C)cc1 | inactive |
| CN(CC(=O)Nc1cccnc1)S(=O)(=O)c1ccc(Br)cc1 | inactive |
| N#CCN(N=Nc1ccccc1)c1ccccc1 | inactive |
| CCOC(=O)C1CCN(S(=O)(=O)Cc2ccccc2)C1=O (stereo unspecified) | inactive |
| COc1cccc(C2=CC(=O)C[C@H](c3ccc4c(c3)OCO4)C2)c1 | inactive |
| COc1cc(C2NC(=O)NC(C)=C2C(=O)OC2CCCC(C)C2)cc(Br)c1O (stereo unspecified) | inactive |
| Cc1cc(N2CCCC2=O)cc(C)c1S(=O)(=O)Nc1c(C)nn(C)c1C | inactive |
| N#CC1=C(N)OC2=C(C(=O)CCC2)C12C(=O)N1CCCc3cccc2c31 (stereo unspecified) | inactive |
| O=C1CCc2cc(OCCCCc3nnnn3C3CCCCC3)ccc2N1 | inactive |
| CN(C)S(=O)(=O)c1cccc(NC(=O)c2n[nH]c(=O)c3ccccc23)c1 | inactive |
| Cc1cc(C)nc(SCC(=O)OCN2C(=O)c3ccccc3C2=O)n1 | inactive |
| Cc1cc(N=Cc2c(O)ccc3cc(Br)ccc23)no1 | inactive |
| Cc1cc2ccccc2n1CCNC(=O)COc1ccc2ccccc2c1 | inactive |
| CCOc1ccc(N(C(C)C(=O)N2CCCCCC2)S(C)(=O)=O)cc1 (stereo unspecified) | inactive |
| CCOc1cccc(CNc2nnnn2C)c1 | inactive |

| Compound | outcome |
| --- | --- |
| CCOc1ccc(S(=O)(=O)N2CCC(C(=O)NCCc3ccc(S(N)(=O)=O)cc3)CC2)cc1 | inactive |
| COc1ccccc1/C=C/C(=O)c1ccc(Cl)cc1 | inactive |
| CCn1c(NC(=O)c2ccc(C)cc2)c2ccccc2nc1=O | inactive |
| COc1ccc(NC(=O)c2cc3c(CO)cnc(C)c3oc2=Nc2cccc(F)c2)c(OC)c1 | inactive |
| Brc1ccc(-c2csc(N3CCCCCC3)n2)cc1 | inactive |
| C=CCn1c(SCc2ccc3nonc3c2)nnc1-c1cccs1 | inactive |
| Oc1ccccc1C=NN=Cc1c(O)ccc2ccccc12 | inactive |
| COc1cccc(/C=N\NC(=O)c2ccc(C)nc2)c1 | inactive |
| COc1cc(C2CC(=O)N3CN(Cc4ccccc4)CSC3=C2C#N)ccc1OCc1ccccc1 (stereo unspecified) | inactive |
| Cc1cc(C)c(S(=O)(=O)N2CCN(C(=O)c3ccccc3OCc3c(C)noc3C)CC2)c(C)c1 | inactive |
| COc1cc(OC)cc(C(=O)N[C@H](C(=O)OCC(=O)c2ccc(C)c([N+](=O)[O-])c2)C(C)C)c1 | inactive |
| COCCn1c(SCC(=O)N2CCc3ccccc32)nc2c(c1=O)SC(C)C2 (stereo unspecified) | inactive |
| COCCNC(=O)C1CCC(CNS(=O)(=O)c2ccccc2)CC1 (stereo unspecified) | inactive |
| COc1ccc(N2C3=[N+](CC2(C)O)c2ccccc2CC3)cc1 (stereo unspecified) | inactive |
| CC(CCc1ccco1)N(C)S(=O)(=O)c1csc(C(N)=O)c1 (stereo unspecified) | inactive |
| CCc1nnc(NC(=O)c2cc(S(=O)(=O)N3CCN(CC)CC3)ccc2Cl)s1 | inactive |
| Cc1nn(CCCC(=O)Nc2cccnc2Cl)c(C)c1[N+](=O)[O-] | inactive |
| Cc1ccc(N2C(=O)c3ccccc3C2Nc2cccnc2)nc1 (stereo unspecified) | inactive |
| COC(=O)C1=NNC(C(=O)OC)C1c1ccccc1 (stereo unspecified) | inactive |
| CCOC(=O)C1=C(C)N(C)C(=O)NC1c1ccccc1OC (stereo unspecified) | inactive |
| CCCN(CC1CC1)c1nc(C)nc(Nc2c(Cl)cc(Cl)cc2Cl)c1Cl | inactive |
| CC1CCC(NC(=O)CC2Oc3ccccc3NC2=O)CC1 (stereo unspecified) | inactive |

From PubChem BioAssay AID588343 (Broad Institute, 2011)
